Laboratory results taken from PubChem BioAssay (NCATS).
Inconclusive results are not listed. Values without a mark were called inactive. The source made the active and inactive calls. Calls follow the shape of the dose curve; as a rule, active = well fitted cell-killing curve with a large enough effect; inconclusive = small, poorly fitted or top-dose-only effect, or effect the other way; inactive = no such curve, though single readings can be large or run the other way.

Assay: Quantitative highthroughput screen to assess conditional lethalithy of SEM cells grown in Human Plasma-Like Medium with dialyzed fetal bovine serum (HPLM+ds) (AID 1963882); also: nearly all actives have a fitted effect of over 35% in size
Details: SEM B-ALL cells in HPLM+ds, CellTiter-Glo viability, 48 h; series mostly up to 45.8 µM; viability: at the top concentration
Source text: Assay Provider: Jason Cantor Ph.D.
Department of Biochemistry
University of Wisconsin-Madison, Madison, WI, USA
Chemical screening studies have identified drug sensitivities across hundreds of cancer cell lines but most putative therapeutics fail to translate. Discovery and development of drug candidates in models that more accurately reflect nutrient levels in human blood is a major challenge. Here we performed high-throughput screens in conventional versus Human Plasma-Like Medium (HPLM) to identify compounds that were "missed" when screening using the artificial culture condition. Sets of conditional anticancer compounds spanned phases of clinical development and included non-oncology drugs were assessed. […] We also traced conditional phenotypes for several chemotherapeutics to availability of HPLM-specific metabolites and confirmed others for compounds whose reported targets are encoded by nonessential genes. Our findings establish generalizable strategies for exploiting conditional lethality in HPLM to reveal therapeutic candidates and mechanisms of action in cancer cells.
Described herein are the results of each viability screens against three cell lines: NOMO1 (an acute myeloid leukemia cell line); P12-Ichikawa (a T-cell acute lymphoblastic leukemia); and SEM (a B-cell ALL). Each assay was screened using 3 different cell culture media: homemade human plasma-Like medium with 10% dialyzed fetal bovine serum (HPLM+ds); RPMI1640 with 10% untreated FBS and 5mM glucose (RPMI+s); and RPMI1640 with 10% dialyzed fetal bovine serum and 5 mM glucose (RPMI+ds).
PROTOCOL TABLE (as described by Inglese J, Shamu CE and Guy RK. 2007)
SEQUENCE No. (e.g., 1, 2, 3, etc.); […] (e.g., Cells, Incubation, Reagent, etc.); VALUE and DESCRIPTION.
1; Cells; 5 uL; white, solid bottom 1536-well Greiner assay plate.
2; Compounds; 23 nL; Kalypsis pin tool (Wako USA) equipped with a 1536-well pin head to transfer to the assay plates.
3; Incubation; 48 hours; 37C incubation.
4; Reagent; 3 uL; CellTiter Glo (Promega).
5; Incubation; 5 min, room temperature
6; Detection; Luminescence, Viewlux PerkinElmer.
NOTES (numbers refer to Sequence numbers above)
1. Briefly, 5 ul of cell reagent was dispensed using a Multidrop Combi Dispenser. The NOMO1 and SEM cells were plated at 500 cells/well and the P12-Ichikawa line at 1000 cells/well.
2. After seeding the cells, 23 nL of MIPE 4.1 library compounds (in DMSO) were added to each plate using a Kalypsys 1536 Pintool dispenser. Bortezomib at final concentration of […] and DMSO were added to each plate as positive and negative controls respectively. For each screen, MIPE 4.1 compounds were added over an eleven-point concentration range […] in 3-fold dilutions.
3. Each plate was covered with a stainless steel gasketed lid to prevent evaporation and incubated for 48 hour at 37C, 95% relative humidity, and 5% CO2.
4-5. Three microliter CellTilter-GloTM luminescent substrate mix (Promega) reagent was added to the assay plate and incubated at room temperature for 5 min.
6. The luminescence signal was measured using a ViewLux (PerkinElmer) multiplate reader with a 2 second exposure time per plate. Data for each compound were normalized as percent viability such that measurements for DMSO and the empty well controls in each plate were defined as 100% and 0%, respectively.
Potency is read from the fitted curve at half-maximal effect.

Row | Structure (SMILES) | viability | Potency
1 | O=C(Oc1ccc([N+](=O)[O-])cc1)N1CCC(C(O)(c2ccc3c(c2)OCO3)c2ccc3c(c2)OCO3)CC1 | 99.5% | –
2 | NC1=NC(=O)N2CC12 (stereo not given) | – | 3320 nM (active)
3 | NC1CC1c1ccccc1 (stereo not given) | 91.5% | –
4 | CN(C)CCN(C)CCc1ccc(Cl)c(Cl)c1 | 90.6% | –
5 | CC(C)[C@H]1C(=O)N[C@H](CO)Cc2c[nH]c3cccc(c23)N1C | 64.4% | –
6 | C[C@]12Cc3cn[nH]c3C[C@@H]1CC[C@@H]1[C@H]2CC[C@@]2(C)[C@H]1CC[C@]2(C)O | 94.6% | –
7 | COc1cc(C(=O)N2CC[C@@H](O)[C@@H](N)C2)cc2nc(-c3cc4ccccc4n3CC3CC3)n(C)c12 | – | 1320 nM (active)
8 | O=C(Oc1ccc([N+](=O)[O-])cc1)N1CCN(Cc2cccc(Oc3ccccc3)c2)CC1 | 103% | –
9 | CC(N[C@H]1C[C@H]1c1ccccc1)c1ccc2c(c1)OCCO2 (stereo not given in full) | 91.8% | –
10 | C[C@]12CC[C@@H]3[C@@H](CCC4=CC(=O)CC[C@@H]43)[C@@H]1CC[C@@H]2OC(=O)CCc1ccccc1 | 90.5% | –
11 | Clc1ccccc1C(c1ccccc1)(c1ccccc1)n1cccn1 | 110% | –
12 | N[C@@H](Cc1ccc(N(CCCl)CCCl)cc1)C(=O)O | – | 4180 nM (active)
13 | CC1=NN=C(c2ccc(N)cc2)c2cc3c(cc2C1)OCO3 | 80.2% | –
14 | Cc1cccc(C)c1NC(=O)CN1CCCC1=O | 91.2% | –
15 | Cc1sc2c(c1C)C(c1ccc(Cl)cc1)=N[C@@H](CC(=O)OC(C)(C)C)c1nnc(C)n1-2 | – | 166 nM (active)
16 | COC1=C[C@@H]2[C@@H]3Cc4ccc(OC)c(O)c4[C@]2(CCN3C)CC1=O | 98.8% | –
17 | CC(C)N(CCNC(=O)CN1CCCC1=O)C(C)C | 97.6% | –
18 | CN[C@@H]1Cc2cccc3[nH]c(=O)n(c23)C1 | 96.8% | –
19 | Cc1ncc(OC[C@@]2(c3cccc(F)c3)C[C@H]2C(=O)Nc2ccc(F)cn2)c(C)n1 | 82.7% | –
20 | CCNC(=O)C[C@@H]1N=C(c2ccc(Cl)cc2)c2cc(OC)ccc2-n2c(C)nnc21 | – | 935 nM (active)

Row | Structure (SMILES) | viability | Potency
21 | COc1ccc2c(c[n+](C)c3c4cc5c(cc4ccc23)OCO5)c1OC | – | 14800 nM (active)
22 | C[C@]12CC[C@H]3[C@@H](CCC4=CC(=O)CC[C@@]43C)[C@H]1CC[C@H]2O | 102% | –
23 | C[C@@]12OC(=O)[C@]1([C@@H](O)[C@@H]1C=CCCC1)NC(=O)[C@H]2CCCl | – | 52.6 nM (active)
24 | Cc1ccccc1-n1c(Cn2ncc3c(N)ncnc32)nc2cccc(C)c2c1=O | 104% | –
25 | C[C@@H]1CC[C@H]2[C@@H](C)C(=O)O[C@@H]3O[C@@]4(C)CC[C@H]1[C@]32OO4 | 99.3% | –
26 | CC(=Cc1csc(C)n1)[C@@H]1C[C@H]2O[C@]2(C)CCC[C@H](C)[C@@H](O)[C@@H](C)C(=O)C(C)(C)[C@@H](O)CC(=O)O1 | 17.8% | –
27 | O=c1[nH]c2ccccc2n1C1CCN(Cc2ccc(-c3[nH]c4cc5ncnc5cc4nc3-c3ccccc3)cc2)CC1 | 80.5% | –
28 | C[C@H]([C@H](O)CCC(C)(C)O)[C@H]1CC[C@@]2(O)C3=CC(=O)[C@@H]4C[C@@H](O)[C@@H](O)C[C@]4(C)[C@@H]3CC[C@]12C | 98.5% | –
29 | O=C(O)CNC(=O)c1c(O)c2ccccc2n(Cc2ccccc2)c1=O | 101% | –
30 | COc1cc2cc(c1Cl)N(C)C(=O)C[C@H](OC(=O)C(C)C)[C@]1(C)O[C@H]1[C@H](C)[C@@H]1C[C@@](O)(NC(=O)O1)[C@H](OC)C=CC=C(C)C2 | 2.42% | –
31 | O=c1[nH]c2ccc(Cl)cc2c(N[C@@H]2CN3CCC2CC3)c1-c1nc2ccccc2[nH]1 | – | 41.8 nM (active)
32 | C[C@@H]1C[C@@H]([C@H](O)CC2CC(=O)NC(=O)C2)C(=O)[C@@H](C)C1 | – | 418 nM (active)
33 | C=C[C@@H]1CN2CCC1C[C@@H]2[C@@H](O)c1ccnc2ccccc12 (stereo not given in full) | 91.8% | –
34 | C[C@]12CC[C@H]3[C@@H](CCC4=CC(=O)CC[C@@]43C)[C@H]1CC[C@H]2OC(=O)CCC1CCCC1 | 102% | –
35 | O=C(O)c1nn(Cc2ccc(Cl)cc2Cl)c2ccccc12 | 67.4% | –
36 | CC(C)c1cccc(C(C)C)c1O | 98.5% | –
37 | C[C@@H]1[C@@H](CC(C[C@H]2O[C@@H]3O[C@]4(C)CC[C@@H]5[C@H](C)CC[C@@H]([C@H]2C)[C@@]35OO4)C[S+](=O)([O-])c2ccc(COC(=O)N(C)C)cc2)O[C@@H]2O[C@]3(C)CC[C@H]4[C@H](C)CC[C@@H]1[C@@]24OO3 (stereo not given in full) | – | 743 nM (active)
38 | CC1=C(O)C(=O)C=C2C1=CC=C1[C@@]2(C)CC[C@@]2(C)[C@@H]3C[C@](C)(C(=O)O)CC[C@]3(C)CC[C@]12C | – | 2640 nM (active)
39 | CCN(CC)C(=O)c1ccc(C2=CC3(CCNCC3)Oc3cccc(O)c32)cc1 | 82.1% | –
40 | c1ccc2c(CN3CCNCC3)cccc2c1 | 86.2% | –
